According to the supplement of paper PMC9801561:
± gives the standard deviation of the averaged measurements.

How the values were obtained:
[1] = system: Escherichia coli Nissle 1917; assay: area under OmniLog respiration curve over 48 h (OmniLog units x h); higher = more growth / nutrient utilisation; extreme values may be limits of the assay; conditions: incubation: 48 h, 37 °C
[2] = system: Escherichia coli Nissle 1917; assay: DuctApe activity index of respiration/growth curve (0 no growth to 9 maximum) (index 0-9); higher = more growth / nutrient utilisation, active = 3 or more; extreme values may be limits of the assay; conditions: incubation: 48 h, 37 °C
[3] = nutrient role: sole sulfur source (pyruvate carbon)
[4] = nutrient role: sole nitrogen source (pyruvate carbon)
[5] = nutrient role: C-Source, carboxylic acid
[6] = nutrient role: C-Source, carbohydrate
[7] = nutrient role: sole phosphorus source (pyruvate carbon)
[8] = nutrient role: C-Source, alcohol
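Throughout, for DuctApe activity index of respiration/growth curve (0 no growth to 9 maximum): biolog PM4 phosphorus and sulfur plates, tetrazolium violet dye reduction read in the OmniLog every 15 min, kinetic curves scored by DuctApe, each plate run in triplicate.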

## N[C@@H](CSCSC[C@H](N)C(=O)O)C(=O)O [L-Djenkolic acid]
[1]; [3]
  area under OmniLog respiration curve: 7730 ± 190
[2]; [3]
  DuctApe activity index: 8 (active)

## NC(=O)NCCC[C@H](N)C(=O)O [L-Citrulline]
[1]; [4]
  area under OmniLog respiration curve: 1240 ± 540
[2]; [4]
  DuctApe activity index: 2.33 (inactive)

## O=C(O)[C@@H](O)[C@@H](O)[C@H](O)[C@@H](O)C(=O)O [D-Saccharic acid]
[1]; [5]
  area under OmniLog respiration curve: 9150 ± 780
[2]; [5]
  DuctApe activity index: 8.67 (active)

## CSCC[C@H](N)C(=O)N[C@@H](C)C(=O)O
[1]; [4]
  area under OmniLog respiration curve: 6410 ± 1200
[2]; [4]
  DuctApe activity index: 7 (active)

## CO[C@@H]1OC[C@@H](O)[C@H](O)[C@H]1O [b-Methyl-D-Xyloside]
[1]; [6]
  area under OmniLog respiration curve: 4.72
[2]; [6]
  DuctApe activity index: 0 (inactive)

## Nc1nc2c(ncn2[C@@H]2O[C@H](CO)[C@@H](O)[C@H]2OP(=O)(O)O)c(=O)[nH]1 [Guanosine 2`-Monophosphate]
[1]; [7]
  area under OmniLog respiration curve: 9820 ± 820
[2]; [7]
  DuctApe activity index: 9 (active)

## NCCO [2-Aminoethanol]
[1]; [8]
  area under OmniLog respiration curve: 149 ± 200
[2]; [8]
  DuctApe activity index: 0 (inactive)

## Nc1ncnc2c1ncn2[C@H]1C[C@H](O)[C@@H](CO)O1 [2`-Deoxyadenosine]
[1]; [6]
  area under OmniLog respiration curve: 8940 ± 560
[2]; [6]
  DuctApe activity index: 8.67 (active)

## C[C@@H](OP(=O)(O)O)[C@H](N)C(=O)O [O-Phospho-L-Threonine]
[1]; [7]
  area under OmniLog respiration curve: 9330 ± 620
[2]; [7]
  DuctApe activity index: 8.67 (active)

## O=S(O)(O)=S [Thiosulfate]
[1]; [3]
  area under OmniLog respiration curve: 6770 ± 170
[2]; [3]
  DuctApe activity index: 7 (active)

## Nc1ncnc2c1ncn2[C@@H]1O[C@H](CO)[C@@H](O)[C@H]1OP(=O)(O)O [Adenosine 2`-Monophosphate]
[1]; [7]
  area under OmniLog respiration curve: 9880 ± 610
[2]; [7]
  DuctApe activity index: 9 (active)

## CCC(=O)C(=O)O [a-Ketobutyric acid]
[1]; [5]
  area under OmniLog respiration curve: 800 ± 760
[2]; [5]
  DuctApe activity index: 1.67 (inactive)

## OCC(O)C(O)C(O)CO (stereo not given) [Adonitol]
[1]; [6]
  area under OmniLog respiration curve: 2610 ± 350
[2]; [6]
  DuctApe activity index: 5 (active)

## O[C@@H]1[C@@H](O)[C@@H](O)CO[C@H]1O [L-Arabinose]
[1]; [6]
  area under OmniLog respiration curve: 8240 ± 430
[2]; [6]
  DuctApe activity index: 8 (active)

## C[C@H](N)C(=O)N[C@H](C(=O)O)[C@@H](C)O
[1]; [4]
  area under OmniLog respiration curve: 7530 ± 1100
[2]; [4]
  DuctApe activity index: 8 (active)

## NCC(=O)N[C@@H](CC(N)=O)C(=O)O
[1]; [4]
  area under OmniLog respiration curve: 8340 ± 1500
[2]; [4]
  DuctApe activity index: 8 (active)

## O=C1O[C@@H]([C@H](O)CO)[C@H](O)[C@H]1O [D-Galactonic acid-g-Lactone]
[1]; [5]
  area under OmniLog respiration curve: 8410 ± 840
[2]; [5]
  DuctApe activity index: 8.33 (active)

## OC1OC[C@@H](O)[C@@H](O)[C@@H]1O (stereo partly drawn) [D-Arabinose]
[1]; [6]
  area under OmniLog respiration curve: 2440 ± 230
[2]; [6]
  DuctApe activity index: 4 (active)

## C[N+](C)(C)CCOP(=O)(O)O [Phosphoryl Choline]
[1]; [7]
  area under OmniLog respiration curve: 8840 ± 430
[2]; [7]
  DuctApe activity index: 8.67 (active)

## NO [Hydroxylamine]
[1]; [4]
  area under OmniLog respiration curve: 5.62 ± 1.6
[2]; [4]
  DuctApe activity index: 0 (inactive)

## C[C@H](O)C(=O)O [L-Lactic acid]
[1]; [5]
  area under OmniLog respiration curve: 7880 ± 510
[2]; [5]
  DuctApe activity index: 8 (active)

## NC(N)=S [Thiourea]
[1]; [3]
  area under OmniLog respiration curve: 4830 ± 410
[2]; [3]
  DuctApe activity index: 6.33 (active)

## O=P(O)(O)O[C@H]1O[C@H](CO)[C@@H](O)[C@H](O)[C@@H]1O [D-Mannose-1-Phosphate]
[1]; [7]
  area under OmniLog respiration curve: 9100 ± 340
[2]; [7]
  DuctApe activity index: 9 (active)

## N[C@@H](CS(=O)O)C(=O)O [L-Cysteine Sulfinic acid]
[1]; [3]
  area under OmniLog respiration curve: 7460 ± 360
[2]; [3]
  DuctApe activity index: 7.67 (active)

## OCC1(O)OC[C@@H](O)[C@@H](O)[C@H]1O (stereo partly drawn) [D-Psicose]
[1]; [6]
  area under OmniLog respiration curve: 3500 ± 700
[2]; [6]
  DuctApe activity index: 4 (active)

## NC(=O)CCC(=O)O [Succinamic acid]
[1]; [5]
  area under OmniLog respiration curve: 9.14 ± 6
[2]; [5]
  DuctApe activity index: 0 (inactive)

## OC[C@@H](O)[C@H](O)[C@@H](O)CO [Xylitol]
[1]; [6]
  area under OmniLog respiration curve: 4.72
[2]; [6]
  DuctApe activity index: 0 (inactive)

## O=C(O)CC(O)(CC(=O)O)C(=O)O [Citric acid]
[1]; [5]
  area under OmniLog respiration curve: 31.1 ± 32
[2]; [5]
  DuctApe activity index: 0 (inactive)

## Nc1ncnc2c1ncn2[C@@H]1O[C@@H]2COP(=O)(O)O[C@H]2[C@H]1O [Adenosine 3`,5`-Cyclic Monophosphate]
[1]; [7]
  area under OmniLog respiration curve: 5670 ± 1300
[2]; [7]
  DuctApe activity index: 6.67 (active)

## NCCO [Ethanolamine]
[1]; [4]
  area under OmniLog respiration curve: 27.4 ± 39
[2]; [4]
  DuctApe activity index: 0 (inactive)

## CS(=O)(=O)O [Methane Sulfonic acid]
[1]; [3]
  area under OmniLog respiration curve: 5490 ± 300
[2]; [3]
  DuctApe activity index: 6.67 (active)

## OC[C@H]1O[C@@H](O[C@H]2[C@H](O)[C@@H](O)[C@@H](O)O[C@@H]2CO)[C@H](O)[C@@H](O)[C@H]1O [a-D-Lactose]
[1]; [6]
  area under OmniLog respiration curve: 7580 ± 630
[2]; [6]
  DuctApe activity index: 7.67 (active)

## CCCC(=O)C(=O)O [a-Keto-Valeric acid]
[1]; [5]
  area under OmniLog respiration curve: 4.72
[2]; [5]
  DuctApe activity index: 0 (inactive)

## Nc1ccn([C@@H]2O[C@H](CO)[C@@H](O)[C@H]2OP(=O)(O)O)c(=O)n1 [Cytidine 2`-Monophosphate]
[1]; [7]
  area under OmniLog respiration curve: 9170 ± 640
[2]; [7]
  DuctApe activity index: 8.67 (active)

## OC[C@H]1OC(O)[C@@H](O)[C@@H](O)[C@@H]1O (stereo partly drawn) [D-Mannose]
[1]; [6]
  area under OmniLog respiration curve: 8430 ± 440
[2]; [6]
  DuctApe activity index: 8 (active)

## CCCCCC(=O)O [Caproic acid]
[1]; [5]
  area under OmniLog respiration curve: 4.72
[2]; [5]
  DuctApe activity index: 0 (inactive)

## O=C[C@@H](O)[C@H](O[C@@H]1O[C@H](CO)[C@H](O)[C@H](O)[C@H]1O)[C@H](O)CO [3-O-b-D-Galactopyranosyl-D-Arabinose]
[1]; [6]
  area under OmniLog respiration curve: 8530 ± 550
[2]; [6]
  DuctApe activity index: 8.33 (active)

## OCC1OC(OC2C(CO)OC(O)C(O)C2O)C(O)C(O)C1O [D-Cellobiose]
[1]; [6]
  area under OmniLog respiration curve: 963 ± 760
[2]; [6]
  DuctApe activity index: 1.33 (inactive)

## O=C(CO)[C@@H](O[C@H]1O[C@H](CO)[C@@H](O)[C@H](O)[C@H]1O)[C@H](O)[C@H](O)CO [Turanose]
[1]; [6]
  area under OmniLog respiration curve: 532 ± 350
[2]; [6]
  DuctApe activity index: 0.333 (inactive)

## Nc1nc2[nH]cnc2c(=O)[nH]1 [Guanine]
[1]; [4]
  area under OmniLog respiration curve: 27.5 ± 39
[2]; [4]
  DuctApe activity index: 0 (inactive)
